From PubChem BioAssay (EPA / NIEHS)
Active and inactive are the calls of the source. How the source made its calls: active means hit-call score of the fitted dose curve at least 0.9, where 1 is the maximum; inactive means score below 0.9.

Read-out: Intercellular Adhesion Molecule 1 (ICAM1), ICAM1 (gene 3383)
Test: BSK_3C_ICAM1: BioMAP Diversity Plus: 3C Assay for Intercellular Adhesion Molecule 1 (ICAM1) Biomarker Activity (AID 2283003)
Details: primary human endothelial cells (HUVEC); actives raise or lower the signal
In short: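 Primary human umbilical vein endothelial cells in the BioMAP 3C system were exposed to chemicals for 24 h, then ICAM-1 was quantified by ELISA. Activity was fitted bidirectionally against the DMSO negative control baseline.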

SMILES | outcome
CCN(CC)c1ccc(C=O)c(O)c1 | inactive
O=C=NCc1cccc(CN=C=O)c1 | inactive
COC(F)(C(F)F)C(F)(F)F (stereo unspecified) | inactive
O=S(=O)(O)CCC(F)(F)C(F)(F)C(F)(F)C(F)(F)F | inactive
O=S(=O)(OCC(F)(F)F)C(F)(F)C(F)(F)C(F)(F)C(F)(F)F | inactive
OCC(F)(F)C(F)(F)C(F)(F)C(F)(F)C(F)(F)C(F)(F)CO | inactive
O=C=Nc1cccc2c(N=C=O)cccc12 | inactive
CC(C)(C)c1cc(CCC(=O)NCCCCCCNC(=O)CCc2cc(C(C)(C)C)c(O)c(C(C)(C)C)c2)cc(C(C)(C)C)c1O | inactive
CCN(CC)c1ccc2c(c1)Oc1cc(N(CC)CC)ccc1C21OC(=O)c2ccccc21 | inactive
O=C(O)C(F)(F)C(F)(F)C(F)(F)OC(F)(F)F | inactive
CCN(CC)c1ccc(C=O)cc1 | inactive
